Results filed as inconclusive are left out. The source made the active and inactive calls. The call rests on the fitted dose curve; in most records, active means well fitted curve in the direction sought with a large enough effect in the signal ratio, with a control signal flat (not every such curve was filed as active); inconclusive means small, poorly fitted or top-dose-only effect, or effect the other way, or a change in a side signal; inactive means no such curve, though single readings can be large or run the other way; the % refers to the signal ratio.
Biological target: Peroxisome proliferator-activated receptor gamma (Homo sapiens) (UniProt P37231)
Sequence (P37231 whole entry, looked up): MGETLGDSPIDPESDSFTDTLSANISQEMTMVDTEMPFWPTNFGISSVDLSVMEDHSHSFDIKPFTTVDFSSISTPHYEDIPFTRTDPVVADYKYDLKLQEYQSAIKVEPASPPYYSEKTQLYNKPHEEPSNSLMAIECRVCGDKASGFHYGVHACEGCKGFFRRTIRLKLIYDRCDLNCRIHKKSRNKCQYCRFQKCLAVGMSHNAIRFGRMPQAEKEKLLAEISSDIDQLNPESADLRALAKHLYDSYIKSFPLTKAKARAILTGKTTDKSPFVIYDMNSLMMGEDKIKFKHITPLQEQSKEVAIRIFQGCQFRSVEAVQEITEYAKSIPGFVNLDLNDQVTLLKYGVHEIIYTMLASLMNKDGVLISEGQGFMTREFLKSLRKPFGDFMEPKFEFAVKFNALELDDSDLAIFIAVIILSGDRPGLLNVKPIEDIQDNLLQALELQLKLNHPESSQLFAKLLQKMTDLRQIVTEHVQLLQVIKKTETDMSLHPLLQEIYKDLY
Test: qHTS assay for small molecule agonists of peroxisome proliferator-activated receptor gamma signaling (AID 588536)
Details: HEK293 PPARg-UAS-bla, beta-lactamase ratio, 16 h, percent of rosiglitazone response, DMSO as zero; series mostly up to 76.7 µM; activation: at the top concentration
Source text: NIH Chemical Genomics Center [NCGC] U.S. Environmental Protection Agency [EPA] National Institutes of Environmental Health Sciences [NIEHS] National Toxicology Program [NTP] NCGC Assay Overview The Peroxisome proliferator-activated receptors (PPARs) are lipid-activated transcription factors of the nuclear receptor superfamily with three distinct subtypes namely PPAR alpha, PPAR delta (also called PPAR beta) and PPAR gamma. All these subtypes heterodimerizes with Retinoid X receptor (RXR) and these heterodimers regulate transcription of various genes. PPAR-gamma (glitazone receptor) agonists have been used in the treatment of type 2 diabetes and dyslipidaemia. It is involved in the regulation of glucose and lipid metabolism. PPAR-gamma activates certain genes like Paraoxonase 1 which is responsible for hydrolyzing organophosphates. PPAR-gamma agonists may also be therapeutically important in the treatment of coronary artery disease, obesity and cancer and atherosclerosis.
NCGC Assay Protocol Summary Using a beta-lactamase reporter-gene under control of Peroxisome Proliferator-Activated-gamma (PPAR-gamma) response element, a cell-based assay [GeneBLAzer PPAR-gamma-UAS-bla assay developed by Invitrogen] was used to measure PPAR-gamma ligands signaling. GeneBLAzer PPAR-gamma-UAS-bla-HEK293 cells were used with assay medium containing 1% charcoal/dextran treated FBS. The assay was performed in clear bottom black Greiner 1536-well plates. Rosiglitazone was used in the screen as the positive control. Library compounds were measured for their ability to stimulate the reporter gene activity. Compounds were screened in a titration series in 1536-well format. The fluorescence intensity (405 nm excitation, 460/530 nm emission) was measured using an EnVision plate reader. Data was normalized relative to Rosiglitazone control (2 uM, 100%), and DMSO only wells (basal, 0%). Concentration-response titration points for each compound were fitted to the Hill equation yielding concentrations of half-maximal stimulation (EC50) and maximal response (efficacy) values. qHTS protocol for PPAR-gamma beta-lactamase assay in agonist mode [Step] [Parameter] [Value] [Description] 1. Reagent; 6 uL; 3000 cells/well 2. Incubation; 37 C for 6 - 6.5 hrs 3. Compounds; 23 nL; 0.59 nM to 92 uM 4. Controls (Rosiglitazone); 23 nL, - One column with dose response, start 19 uM, 1:3 dilutions in duplicates - Final concentrations of 2 uM and 0.5 uM in two columns 5. Incubation; 37 C for 16 hrs 6. Detection reagent; 1 uL of CCF4-dye 7. Incubation; RT for 2 hrs 8. Detection; Fluorescence; Envision plate reader

| SMILES | activation | outcome |
| --- | --- | --- |
| Cl[Si](Cl)(Cl)c1ccccc1 | 0.0822% (inactive) | – |
| CCOc1ccc(NC(=O)OC(C)C)cc1OCC | 7.68% (inactive) | – |
| CC(C)(C)c1ccc(C(=O)O)cc1 | -8.52% (inactive) | – |
| C=C(C)C(=O)OCC[N+](C)(C)C | -5.66% (inactive) | – |
| COC(=O)C1CCC(C(=O)OC)CC1 (stereo not given) | 0.602% (inactive) | – |
| NC(=O)Cc1cccc2ccccc12 | 5.88% (inactive) | – |
| S=C([S-])NCCNC(=S)[S-].[Mn+2] | – | inactive |
| CCCCOCC(C)OCC(C)O (stereo not given) | -0.494% (inactive) | – |
| CCCCCCCCCCCC[N+](C)(C)[O-] | 1.76% (inactive) | – |
| CCO[Si](CCC#N)(OCC)OCC | -5% (inactive) | – |
| CCCCCCCCCCCCCC(=O)OC | 0.0758% (inactive) | – |
| CCCCC(CC)COC(C)=O (stereo not given) | -4.29% (inactive) | – |
| NN(c1ccccc1)c1ccccc1 | -7.54% (inactive) | – |
| CCCCOCCOCCO | -2.27% (inactive) | – |
| CCCCC(CC)COC(=O)/C=C\C(=O)OCC(CC)CCCC (stereo not given) | -14.4% (inactive) | – |
| CCCCCCCCCCO | – | inactive |
| CC(C)(N=C=O)c1cccc(C(C)(C)N=C=O)c1 | -6.45% (inactive) | – |
| O=C1CCC(C2CCCCC2)CC1 | 6.7% (inactive) | – |
| Cc1ccc(C(=O)c2ccccc2)cc1 | -1.99% (inactive) | – |
| Cc1ccc(C(C)(C)C)c(O)c1 | -2.67% (inactive) | – |

| SMILES | activation | outcome |
| --- | --- | --- |
| c1ccc2cc3ccccc3cc2c1 | 0.0473% (inactive) | – |
| O=c1oc(=O)c2cc3c(=O)oc(=O)c3cc12 | -4.53% (inactive) | – |
| CC1(C)C(=O)N(Br)C(=O)N1Cl | -0.3% (inactive) | – |
| CCCC/C=C\CCCCCCCCO | 3.1% (inactive) | – |
| FC(F)(F)c1ccc(Cl)c(Cl)c1 | -4.81% (inactive) | – |
| CC(C)OC(=O)c1ccccc1C(=O)OC(C)C | 0.37% (inactive) | – |
| CCCCN(CCCC)CCCCCCN(CCCC)CCCC | -4.4% (inactive) | – |
| CCCCCCCCCC[N+](C)(C)Cc1ccccc1 | -12.8% (inactive) | – |
| CC(=O)OC(C)(C)C1CC=C(C)CC1 (stereo not given) | 2.53% (inactive) | – |
| CC(=O)CC(=O)Nc1ccc(C)cc1C | -7.64% (inactive) | – |
| CCCCCCCCCCCCCCCCCC#N | -0.402% (inactive) | – |
| CCC(C)(C)C1CCC(O)CC1 (stereo not given) | -5.04% (inactive) | – |
| S=C(S)NCCNC(=S)S | -2.9% (inactive) | – |
| CCCCCCCCCCCCN | -1.01% (inactive) | – |
| Cn1sccc1=O | -0.701% (inactive) | – |
| C[Si]1(C)N[Si](C)(C)N[Si](C)(C)N1 | -3.67% (inactive) | – |
| CC(C)c1cccc(C(C)C)c1 | -13.8% (inactive) | – |
| CC1(C)C(=O)NC(=O)N1CO | -3.26% (inactive) | – |
| O=S(=O)(O)c1ccc(N=Nc2cc(S(=O)(=O)O)c3ccccc3c2O)c2ccccc12 | -4.07% (inactive) | – |
| CC(C)(C)c1n[nH]c(=O)n(N)c1=O | 0.169% (inactive) | – |

Reference: PubChem BioAssay (NCATS)
